Assay outcomes (PubChem)
Most compounds without a hit are left out; they make up all but 3% or so of the library.
SENP8 block-1 = blocks the human protease SENP8; purified SENP8, Z-RLRGG-aminoluciferin cleavage, luminescence; inhibition, % at 10 µM; 1.2% of 330,000 active; in the data active = inhibition above about 50%
SENP8 block-2 = blocks human SENP8 cleavage of Nedd8 substrate; Q96LD8; recombinant SENP8, Nedd8 substrate fluorescence; inhibition, % at 20 µM; 0.64% of 360,000 active; in the data active = inhibition mostly above about 40%, no sharp cut-off; inactive = mostly below about 27%
SENP6 inh = blocks the human protease SENP6 | inhibition, % at 10 µM | 1.8% of 330,000 active | Recombinant SENP6 catalytic domain, aminoluciferin luminescence | AID 2599;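 active = inhibition above about 50% at the single tested dose, limit read from the data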;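 note: plate controls were DMSO wells with enzyme for no effect and DMSO wells lacking enzyme for full effect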
Target sequence (Q9GZR1 628-1112 limits assumed): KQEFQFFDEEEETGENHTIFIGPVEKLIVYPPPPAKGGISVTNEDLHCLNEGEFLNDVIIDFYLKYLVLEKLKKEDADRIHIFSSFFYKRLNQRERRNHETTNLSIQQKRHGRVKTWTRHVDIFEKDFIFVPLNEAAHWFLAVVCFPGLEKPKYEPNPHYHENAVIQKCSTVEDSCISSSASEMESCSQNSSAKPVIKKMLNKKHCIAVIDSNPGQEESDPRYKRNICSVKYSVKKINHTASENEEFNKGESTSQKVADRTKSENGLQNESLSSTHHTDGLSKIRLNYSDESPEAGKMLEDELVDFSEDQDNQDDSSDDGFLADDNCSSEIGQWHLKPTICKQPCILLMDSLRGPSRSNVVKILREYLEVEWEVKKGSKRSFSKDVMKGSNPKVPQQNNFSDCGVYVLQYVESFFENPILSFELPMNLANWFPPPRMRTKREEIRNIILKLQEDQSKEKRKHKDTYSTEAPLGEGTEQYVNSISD
SENP7 inh = blocks the human protease SENP7. Q9BQF6. recombinant SENP7, Z-RLRGG-aminoluciferin luminescence, 40 min. inhibition, % at 5 µM. 1.5% of 330,000 active;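 active = inhibition above about 50% at the single test dose, limit read from the data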;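 note: plate controls were DMSO with enzyme for no effect and no enzyme buffer wells for full effect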
PPC-1+TRAIL kill = compounds killing PPC-1 cancer cells with TRAIL present (potentiator screen, no TRAIL-free arm); PPC-1 cells + TRAIL, ATPLite viability luminescence; cell killing (% activity), % at 4 µM or 5 µM; 0.41% of 220,000 active;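 active = cell killing above 50% in the first pass at 4 µM, then a duplicate retest at 5 µM averaging 50% or more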;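 note: plate controls were cells with TRAIL plus DMSO for no effect and medium-only wells lacking cells for full effect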
C8 TRAIL sens = caspase-8 TRAIL sensitization. NB7+C8 cells + TRAIL, ATPlite viability luminescence. inhibition (viability loss, TRAIL sensitization), % at 10 µM. 1% of 360,000 active. AID 624354;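 active = compounds causing at least 50% loss of cell viability in the single-dose screen, relative to plate controls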
The depositor's hits bear a star; nt = no result given; ! = not active in a repeat.

SMILES	SENP8 block-1	SENP8 block-2	SENP6 inh	SENP7 inh	PPC-1+TRAIL kill	C8 TRAIL sens
CC(Sc1nc(C(C)(C)C)cc(-c2ccccc2)c1C#N)C(=O)Nc1ccccc1 (stereo not given)	6	21	-3	5	10	3
CCCCCCCCCCCCCCCC[N+](C)(C)CCN(Cc1ccc(OC)cc1)c1ncccn1	-31	6	-67	11	nt	53*
O=C(Nc1ccc(NC(=O)c2ccco2)cc1)c1ccc2c(c1)OCCO2	2	7	11	-3	-2	6
COc1cccc2cc(-c3ccnc(N)n3)oc12	21	-436	15	53*	13	-11
CN(C)c1ncc(C2=C(Cl)C(=O)C(N3CCCC3)=C(Cl)C2=O)s1	32	46*	17	19	nt	-6
O=C(COc1ccc(C(F)(F)F)cc1[N+](=O)[O-])Nc1cccc(C(F)(F)F)c1	-8	21	-13	6	52*	8
O=C(CN1C(=O)c2ccccc2S1(=O)=O)c1cccc(Br)c1	9	6	4	-1	nt	49
CCNC(=S)NNC(=S)NCc1ccccc1	-3	5	-7	5	36	-5
CN(C(=S)NC(=O)c1ccc(Cl)cc1)C1CCCCC1	9	19	14	5	nt	50*
CN(Cc1cnc2nc(N)nc(N)c2n1)c1ccc(C(=O)N[C@@H](CCC(=O)O)C(=O)O)cc1	1	-375	-8	6	nt	85*!
CCOc1ccc(-c2cc(C(=O)N3CCCC3)c3ccccc3n2)cc1	-6	-388	-5	-5	nt	64*
CCc1ccccc1NC(=O)CN1CCN(C(=O)C2CCN(C(=O)/C=C/c3ccccc3)CC2)CC1	-11	12	-2	-11	nt	-19
Cc1ccc(C(=O)NCC(=O)N2CCCN(C)CC2)cc1C	1	10	2	2	nt	-10
COc1ccc(OC)c2sc(N(CCN(C)C)C(=O)/C=C/c3cccs3)nc12	1	23	-6	-10	nt	93*
O=C(c1cc2ccccc2o1)N1CCN(c2ncccn2)CC1	-9	-14	-7	-10	nt	-5
O=C(Nc1ccncc1)c1ccc(-c2ccccc2)cc1	-5	12	-4	23	4	51*
CC(C)Sc1ccc(C(=O)Nc2ccc(F)cc2F)cn1	56*	10	70*	68*	16	12
CSC(=Nc1ccccc1)N=C(SCc1ccccc1)N(C)C	nt	4	nt	nt	nt	91*
O=C(Cn1c(=O)n(Cc2ccccc2)c(=O)c2cc(Cl)ccc21)NCC1CCCO1 (stereo not given)	-10	-2	-7	-9	nt	-4
O=C(Nc1ccccc1)NC1(C(=O)NCc2ccco2)CCCCC1	-2	25	0	10	0	11
O=C(CCl)N1CCN(S(=O)(=O)c2ccc3ccccc3c2)CC1	5	9	-10	5	nt	81*
Cc1ccc(C(=O)O/N=C(\N)c2ccc(Br)cc2)cc1C	-14	4	-8	4	42	86*
C#CCN(C[C@@H]1[C@@H](OC(=O)Nc2cccs2)[C@@H](OC(=O)Nc2cccs2)Cn2c(=O)ccc(=O)n21)S(=O)(=O)c1ccc(C)cc1	nt	6	nt	nt	nt	86*
CCc1cc(C(=O)OCC(=O)NCCc2ccccc2)sc1C	nt	9	nt	nt	nt	2
N#Cc1ccsc1NC(=O)COC(=O)c1ccc(NC(N)=O)cc1	73*	-2	50	69*	12	19
SMILES	SENP8 block-1	SENP8 block-2	SENP6 inh	SENP7 inh	PPC-1+TRAIL kill	C8 TRAIL sens
COc1cc(NC(=O)COC(=O)CO/N=C(\C)c2ccc3c(c2)OCO3)cc(OC)c1	-2	-1	-9	3	nt	-7
Cc1cccc2nc(C(=O)Nc3cccc(C(=O)NC4CC4)c3)cn12	-8	8	-3	6	nt	37
COc1ccc(S(=O)(=O)N2CCN(c3ccccc3OC)CC2)cc1	-2	10	-1	-4	nt	13
Nc1n[nH]c(N)c1N=Nc1cccc(C(F)(F)F)c1	-18	44*	1	-1	nt	7
CCS(=O)(=O)c1ncc(Cl)c(C(=O)Nc2ccc(S(=O)(=O)N3CCC(C)CC3)cc2)n1	5	6	11	0	nt	94*
Cn1cnc([N+](=O)[O-])c1Sc1ncnc2nc[nH]c12	0	29	2	0	17	67*
O=C(N/N=C/c1sc(=O)n(-c2ccccc2)c1Cl)c1ccccc1	56*	-7	83*	76*	30	41
COc1ccc(-c2csc(NC(=O)CSc3ncn[nH]3)n2)cc1OC	-12	14	-2	-6	9	-14
